# Many of the other results were omitted from the sample, so the strongest signals are more common in it than they were.
# B1: BIp1-His (Cryptococcus neoformans) (protein)
# chain: MFTKIFVALFAATAVLSAPVESAEKRITHTGRATFYSPSVGIGACGWQNTDEELVVALNAPQYALNADHNCGQSVRITNEQNGNQEIAKVVDLCPGCNDGDLDMSPALFGALNNNDFDQGVFPISWNFLPRDDTSSSN
# How the values were obtained:
# Test in all cases: glycan array binding signal (z-score within array); higher = stronger binding
# Conditions in all cases: glycan notation: IUPAC condensed, linker removed
# [1] = target: GlcNAc(b1-3)Gal(b1-4)GlcNAc(b1-3)Gal(b1-4)GlcNAc(b1-3)Gal(b1-4)GlcNAc(b1-3)Gal(b1-4)GlcNAc(b1-2)[GlcNAc(b1-3)Gal(b1-4)GlcNAc(b1-3)Gal(b1-4)GlcNAc(b1-3)Gal(b1-4)GlcNAc(b1-3)Gal(b1-4)GlcNAc(b1-6)]Man(a1-6)[GlcNAc(b1-3)Gal(b1-4)GlcNAc(b1-3)Gal(b1-4)GlcNAc(b1-3)Gal(b1-4)GlcNAc(b1-3)Gal(b1-4)GlcNAc(b1-2)Man(a1-3)]Man(b1-4)GlcNAc(b1-4)[Fuc(a1-6)]GlcNAc
# Summary of the method: (§1)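 The binding signal is a Z-score computed within each array. Data were drawn from 3228 arrays in the Consortium for Functional Glycomics database, restricted to those with a known protein sequence. Scores were averaged over arrays of the same protein sequence at different concentrations or buffers, and over linkers, and negative values can be taken as non-binding.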
# [2] = target: GlcNAc(b1-3)[GlcNAc(b1-6)]GalNAc
# Summary of the method: as §1
# Man(a1-2)Man(a1-3)Man = target: Man(a1-2)Man(a1-3)Man
# Summary of the method: as §1
# Man(a1-3)[Man(a1-6)]Man = target: Man(a1-3)[Man(a1-6)]Man
# Summary of the method: as §1
# [3] = target: Neu5Ac(a2-3)Gal(b1-3)GalNAc(b1-4)Gal(b1-4)Glc
# Summary of the method: as §1
# [4] = target: Neu5Ac(a2-3)Gal(b1-3)GlcNAc
# Summary of the method: as §1
# [5] = target: Neu5Ac(a2-3)Gal(b1-3)GlcNAc(b1-3)Gal(b1-4)GlcNAc
# Summary of the method: as §1
# [6] = target: Neu5Ac(a2-3)Gal(b1-3)GlcNAc(b1-6)GalNAc
# Summary of the method: as §1
# [7] = target: Neu5Ac(a2-3)Gal(b1-3)[Fuc(a1-4)]GlcNAc(b1-3)Gal(b1-3)[Fuc(a1-4)]GlcNAc
# Summary of the method: as §1
# [8] = target: Neu5Ac(a2-3)Gal(b1-4)GlcNAc(b1-2)Man(a1-3)[Neu5Ac(a2-6)Gal(b1-4)GlcNAc(b1-2)Man(a1-6)]Man(b1-4)GlcNAc(b1-4)GlcNAc
# Summary of the method: as §1
# [9] = target: Neu5Ac(a2-3)Gal(b1-4)GlcNAc(b1-3)Gal(b1-4)GlcNAc(b1-2)Man(a1-3)[Neu5Ac(a2-3)Gal(b1-4)GlcNAc(b1-3)Gal(b1-4)GlcNAc(b1-2)Man(a1-6)]Man(b1-4)GlcNAc(b1-4)GlcNAc
# Summary of the method: as §1
# [10] = target: Neu5Ac(a2-3)Gal(b1-4)GlcNAc(b1-3)Gal(b1-4)GlcNAc(b1-3)Gal(b1-4)GlcNAc(b1-2)Man(a1-3)[Neu5Ac(a2-3)Gal(b1-4)GlcNAc(b1-3)Gal(b1-4)GlcNAc(b1-3)Gal(b1-4)GlcNAc(b1-2)Man(a1-6)]GalNAc
# Summary of the method: as §1
# [11] = target: Neu5Ac(a2-3)Gal(b1-4)GlcNAc(b1-3)Gal(b1-4)GlcNAc(b1-3)[Neu5Ac(a2-3)Gal(b1-4)GlcNAc(b1-3)Gal(b1-4)GlcNAc(b1-6)]GalNAc
# Summary of the method: as §1
# [12] = target: Neu5Ac(a2-3)Gal(b1-4)GlcNAc(b1-6)[Neu5Ac(a2-3)Gal(b1-3)]GalNAc
# Summary of the method: as §1
# [13] = target: Neu5Ac(a2-3)Gal(b1-4)[Fuc(a1-3)]GlcNAc(b1-3)GalNAc
# Summary of the method: as §1
# [14] = target: Neu5Ac(a2-3)Gal(b1-4)[Fuc(a1-3)]GlcNAc(b1-6)[Gal(b1-3)]GalNAc
# Summary of the method: as §1
# [15] = target: Neu5Ac(a2-6)Gal(b1-4)GlcNAc(b1-2)Man(a1-3)Man(b1-4)GlcNAc(b1-4)GlcNAc
# Summary of the method: as §1
# [16] = target: Neu5Ac(a2-6)Gal(b1-4)GlcNAc(b1-2)Man(a1-3)[Neu5Ac(a2-6)Gal(b1-4)GlcNAc(b1-2)Man(a1-6)]Man(b1-4)GlcNAc(b1-4)[Fuc(a1-6)]GlcNAc
# Summary of the method: as §1
# [17] = target: Neu5Ac(a2-6)Gal(b1-4)GlcNAc(b1-2)[Neu5Ac(a2-6)Gal(b1-4)GlcNAc(b1-4)]Man(a1-3)[GlcNAc(b1-4)][Neu5Ac(a2-6)Gal(b1-4)GlcNAc(b1-2)[Neu5Ac(a2-6)Gal(b1-4)GlcNAc(b1-6)]Man(a1-6)]Man(b1-4)GlcNAc(b1-4)GlcNAc
# Summary of the method: as §1
# [18] = target: Neu5Ac(a2-6)Gal(b1-4)GlcNAc(b1-3)Gal(b1-4)[Fuc(a1-3)]GlcNAc(b1-3)Gal(b1-4)[Fuc(a1-3)]GlcNAc
# Summary of the method: as §1
# [19] = target: Neu5Ac(a2-8)Neu5Ac(a2-3)Gal(b1-3)GalNAc(b1-4)[Neu5Ac(a2-8)Neu5Ac(a2-3)]Gal(b1-4)Glc
# Summary of the method: as §1
# Neu5Ac(b2-6)GalNAc = target: Neu5Ac(b2-6)GalNAc
# Summary of the method: as §1
# [20] = target: Neu5Gc(a2-3)Gal(b1-3)[Fuc(a1-4)]GlcNAc
# Summary of the method: as §1
binder,measurement,setting,value
B1,glycan array binding signal (z-score),[1],0.882
same,glycan array binding signal (z-score),[2],-0.522
same,glycan array binding signal (z-score),Man(a1-2)Man(a1-3)Man,-0.136
same,glycan array binding signal (z-score),Man(a1-3)[Man(a1-6)]Man,0.728
same,glycan array binding signal (z-score),[3],-0.565
same,glycan array binding signal (z-score),[4],-0.217
same,glycan array binding signal (z-score),[5],0.65
same,glycan array binding signal (z-score),[6],1.86
same,glycan array binding signal (z-score),[7],-0.526
same,glycan array binding signal (z-score),[8],-0.064
same,glycan array binding signal (z-score),[9],-0.11
same,glycan array binding signal (z-score),[10],2.41
same,glycan array binding signal (z-score),[11],-0.12
same,glycan array binding signal (z-score),[12],-1.36
same,glycan array binding signal (z-score),[13],1.32
same,glycan array binding signal (z-score),[14],0.648
same,glycan array binding signal (z-score),[15],0.176
same,glycan array binding signal (z-score),[16],0.617
same,glycan array binding signal (z-score),[17],-0.066
same,glycan array binding signal (z-score),[18],-0.059
same,glycan array binding signal (z-score),[19],1.77
same,glycan array binding signal (z-score),Neu5Ac(b2-6)GalNAc,-0.971
same,glycan array binding signal (z-score),[20],-0.455
